# PubChem BioAssay (EPA / NIEHS)
# Calls of active or inactive are those of the source. Rule for the calls: active = hit-call score of the fitted dose curve at least 0.9, where 1 is the maximum; inactive = score below 0.9.
# Assays:
# [1] = APR_HepG2_NuclearSize_72hr: Apredica 72-hour HepG2 Assay for Nuclear Size (AID 2282925); details: high-content imaging, actives raise or lower the signal
# Summary of the method: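 HepG2; cpd 0.39–200 uM, 10 conc, duplicate; 72 h; DMSO 0.5% v/v; fix 3.7% formaldehyde 30 min RT; Triton permeabilization; Hoechst 2 ug/mL; HCS imaging 20x; nuclear diameter; gain/loss fit vs DMSO.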
# [2] = biological target: CCAAT/enhancer-binding protein beta (Homo sapiens) (UniProt P17676); assay: ATG_C_EBP_CIS: Attagene CIS-FACTORIAL HepG2 Assay for human CCAAT/Enhancer Binding Protein (C/EBP) beta (AID 2282927); details: HepG2 Attagene cis-factorial transcription factor reporter; actives raise or lower the signal
# Summary of the method: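 Endogenous C/EBPb-driven reporter transcripts measured in transfected human HepG2 cells at 24 h via RT-PCR and capillary electrophoresis of labelled fragments. Activity fitted in both directions relative to DMSO baseline.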
# [3] = ATG_CMV_CIS: Attagene CIS-FACTORIAL HepG2 Assay for human CMV (Internal Marker) (AID 2282928); details: HepG2 CMV promoter reporter, transcription factor profiling; actives raise or lower the signal;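 note: endpoint acts as a background internal control marker rather than a target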
# Summary of the method: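 HepG2 cells transiently transfected with multiple cis-regulated reporter units; 24 h compound exposure. Reporter mRNA quantified by RT-PCR, 6-FAM primer-extension labeling, HpaI digestion and capillary electrophoresis; bidirectional fitting against DMSO baseline.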
# [4] = ATG_DR4_LXR_CIS: Attagene CIS-FACTORIAL HepG2 Assay for human Liver X Receptor (LXR), DR4 submotif (AID 2282929); details: HepG2 Attagene DR4 cis-reporter, mRNA transcription; actives raise or lower the signal
# Summary of the method: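 Transiently transfected HepG2 liver cells; cis-regulated reporters; 24 h dosing. RT-PCR plus CE read-out of reporter mRNA. DMSO baseline, bidirectional curve fitting.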
# [5] = biological target: Aryl hydrocarbon receptor (Homo sapiens) (UniProt P35869); assay: ATG_Ahr_CIS: Attagene CIS-FACTORIAL HepG2 Assay for human Aryl Hydrocarbon Receptor (Ahr) (AID 2282930); details: HepG2 AhR cis-factorial reporter transcription; actives raise or lower the signal
# Summary of the method: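 Reporter mRNA levels, quantified by RT-PCR and fluorescent capillary electrophoresis, reflect endogenous AhR transcriptional activity in HepG2 cells carrying transfected cis-promoter reporter constructs. Readout at 24 h post-dose; gain or loss fitted against DMSO baseline.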
# [6] = ATG_AP_1_CIS: Attagene CIS-FACTORIAL HepG2 Assay for human Activator Protein 1 (AP-1) (AID 2282931); details: HepG2 Attagene cis-factorial AP-1 reporter mRNA; actives raise or lower the signal
# Summary of the method: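 We transfected HepG2 cells transiently with a set of cis-regulated reporter transcription units, dosed them for 24 h, and quantified reporter mRNA via RT-PCR and capillary electrophoresis, scoring gain or loss of signal relative to DMSO.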
# [7] = ATG_AP_2_CIS: Attagene CIS-FACTORIAL HepG2 Assay for human Activator Protein 2 (AP-2) (AID 2282932); details: HepG2 AP-2 cis-reporter, Attagene transcription factor profiling; actives raise or lower the signal
# Summary of the method: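 Step one: transient transfection of HepG2 with reporter transcription units. Step two: 24 h chemical exposure. Step three: RNA extraction, RT-PCR, labelled fragment analysis by capillary electrophoresis; DMSO serves as baseline.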
# [8] = ATG_BRE_CIS: Attagene CIS-FACTORIAL HepG2 Assay for human Bone Morphogenetic Protein (BMP) Response Element (BRE) (AID 2282933); details: HepG2 BMP response element reporter, Attagene transcription factor profiling; actives raise or lower the signal
# Summary of the method: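 Endogenous transcription factor activity read in transiently transfected HepG2 cells after 24 h chemical exposure. Bidirectional curve fitting against DMSO; readout is reporter transcript level by RT-PCR with capillary electrophoresis of labelled products.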
# [9] = biological target: Retinoic acid receptor alpha (Homo sapiens) (UniProt P10276); assay: ATG_DR5_RAR_CIS: Attagene CIS-FACTORIAL HepG2 Assay for human Retinoic Acid Receptor Alpha (RARE), DR5 submotif (AID 2282934); details: HepG2 Attagene cis-factorial RARE DR5 reporter, mRNA; actives raise or lower the signal;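 for AC50: reporter responds to endogenous RAR alpha beta and gamma in HepG2 not RARA alone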
# Summary of the method: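 Reporter transcripts from a DR5-regulated unit, measured via RT-PCR plus capillary electrophoresis, reflect endogenous RAR activity in transiently transfected human HepG2 liver cells. Exposure lasted 24 h; gain or loss of signal scored against DMSO.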
# [10] = biological target: Transcription factor E2F1 (Homo sapiens) (UniProt Q01094); assay: ATG_E2F_CIS: Attagene CIS-FACTORIAL HepG2 Assay for human E2F Transcription Factor 1 (AID 2282935); details: HepG2 Attagene cis-reporter, E2F reporter RNA transcripts; actives raise or lower the signal
# Summary of the method: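 Total RNA from 24 h-treated, reporter-transfected HepG2 cells undergoes DNase I treatment, oligo(dT) reverse transcription, PCR and 6-FAM primer extension before capillary electrophoresis.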
# [11] = ATG_E_Box_CIS: Attagene CIS-FACTORIAL HepG2 Assay for human Enhancer Box (E-box) (AID 2282936); details: HepG2 E-box cis-reporter transcription, actives raise or lower the signal
# Summary of the method: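 DMSO served as negative control and baseline for bidirectional fitting. Human hepatoma HepG2 cells, transiently transfected with cis-reporter constructs, were dosed 24 h; reporter mRNA read by RT-PCR and capillary electrophoresis.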
# [12] = ATG_M_61_CIS: Attagene CIS-FACTORIAL HepG2 Assay for M61 Transcription Factor (Internal Marker) (AID 2282937); details: HepG2 Attagene CIS-FACTORIAL M61 internal marker reporter; actives raise or lower the signal
# Summary of the method: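 Multiplexed reporter mRNA assay, HepG2 human hepatoma cells, 24 h treatment. Signal: FAM-labelled, HpaI-digested RT-PCR fragments by CE. Fit: bidirectional, baseline DMSO.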
# [13] = ATG_EGR_CIS: Attagene CIS-FACTORIAL HepG2 Assay for human Early Growth Response 1 (EGR1) (AID 2282938); details: HepG2 Attagene CIS-FACTORIAL EGR reporter mRNA; actives raise or lower the signal
# Summary of the method: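 Multiplexed cis-reporter system in human hepatoma HepG2 cells, transiently transfected. Cells are dosed for 24 h; reporter transcripts are amplified, fluorescently tagged and sized by capillary electrophoresis, with DMSO as negative control.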
# [14] = ATG_M_19_CIS: Attagene CIS-FACTORIAL HepG2 Assay for M19 Transcription Factor (Internal Marker) (AID 2282939); details: HepG2 Attagene CIS-FACTORIAL M19 internal marker reporter; actives raise or lower the signal
# Summary of the method: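 Internal marker readout, fitted in both directions against DMSO, from HepG2 cells carrying transfected cis-element reporter constructs; RT-PCR and capillary electrophoresis of reporter mRNA after 24 h exposure.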
# [15] = ATG_ERE_CIS: Attagene CIS-FACTORIAL HepG2 Assay for Estrogen Response Element (ERE) (AID 2282940); details: HepG2 ERE cis-reporter, Attagene RNA transcript; actives raise or lower the signal
# Summary of the method: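 After 24 h compound treatment, RNA from transfected HepG2 cells was reverse-transcribed, reporter cDNA PCR-amplified, FAM-labelled, HpaI-cut and resolved by capillary electrophoresis. ERE-driven cis reporter transcripts reflect endogenous factors; gain or loss scored against DMSO.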
# [16] = ATG_Ets_CIS: Attagene CIS-FACTORIAL HepG2 Assay for human Erythroblast Transformation Specific (ETS) (AID 2282941); details: HepG2 ETS cis-reporter transcription, actives raise or lower the signal
# Summary of the method: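 HepG2 cells transiently transfected with cis-promoter reporter transcription units were dosed for 24 h; reporter mRNA was measured by RT-PCR, 6-FAM primer extension, HpaI digestion and capillary electrophoresis, with bidirectional fitting against DMSO baseline.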
# [17] = ATG_FoxO_CIS: Attagene CIS-FACTORIAL HepG2 Assay for human Forkhead box O (FoxO) (AID 2282943); details: HepG2 Attagene cis-reporter, FoxO element, mRNA; actives raise or lower the signal
# Summary of the method: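 Endogenous transcription factor activity read from multiplexed cis-promoter reporter transcripts in transiently transfected HepG2, 24 h after dosing. Reporter RNA measured via RT-PCR plus capillary electrophoresis of FAM-labeled products; gain or loss relative to DMSO.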
# [18] = ATG_GATA_CIS: Attagene CIS-FACTORIAL HepG2 Assay for human GATA Binding Protein (AID 2282944); details: HepG2 GATA cis-element reporter, Attagene multiplex mRNA; actives raise or lower the signal
# Summary of the method: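 Reporter transcripts from a GATA cis-regulated unit, among multiplexed reporters in transfected HepG2 cells, were measured by RT-PCR with capillary electrophoresis after 24 h dosing. Induction or loss scored relative to DMSO.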
# [19] = biological target: Hepatocyte nuclear factor 3-beta (Homo sapiens) (UniProt Q9Y261); assay: ATG_FoxA2_CIS: Attagene CIS-FACTORIAL HepG2 Assay for human Forkhead box A2 (FOXA2) (AID 2282942); details: HepG2 cis-reporter transcription factor activity, 24 h; actives raise or lower the signal
# Summary of the method: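 Multiplexed cis-element reporter assay in transiently transfected HepG2. Twenty-four hours post-dosing, RNA was reverse-transcribed, amplified, FAM-labelled, HpaI-digested and separated by CE. Activity gain or loss relative to DMSO.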
# Chain of Transcription factor E2F1 (Homo sapiens) (Q01094 whole entry, looked up): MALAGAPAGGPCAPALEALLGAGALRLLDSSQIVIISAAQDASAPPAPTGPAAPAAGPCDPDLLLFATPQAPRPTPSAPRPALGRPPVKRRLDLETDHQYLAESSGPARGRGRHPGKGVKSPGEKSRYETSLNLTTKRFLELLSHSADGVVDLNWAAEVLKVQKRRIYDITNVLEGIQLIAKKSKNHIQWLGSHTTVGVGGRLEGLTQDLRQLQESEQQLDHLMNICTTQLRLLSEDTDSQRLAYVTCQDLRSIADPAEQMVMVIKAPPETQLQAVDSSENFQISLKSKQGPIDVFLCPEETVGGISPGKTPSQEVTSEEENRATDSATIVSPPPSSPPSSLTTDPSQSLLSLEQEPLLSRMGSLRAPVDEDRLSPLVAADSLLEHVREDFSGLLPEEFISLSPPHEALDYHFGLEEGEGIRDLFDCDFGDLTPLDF
# Chain of Aryl hydrocarbon receptor (Homo sapiens) (P35869 whole entry, looked up): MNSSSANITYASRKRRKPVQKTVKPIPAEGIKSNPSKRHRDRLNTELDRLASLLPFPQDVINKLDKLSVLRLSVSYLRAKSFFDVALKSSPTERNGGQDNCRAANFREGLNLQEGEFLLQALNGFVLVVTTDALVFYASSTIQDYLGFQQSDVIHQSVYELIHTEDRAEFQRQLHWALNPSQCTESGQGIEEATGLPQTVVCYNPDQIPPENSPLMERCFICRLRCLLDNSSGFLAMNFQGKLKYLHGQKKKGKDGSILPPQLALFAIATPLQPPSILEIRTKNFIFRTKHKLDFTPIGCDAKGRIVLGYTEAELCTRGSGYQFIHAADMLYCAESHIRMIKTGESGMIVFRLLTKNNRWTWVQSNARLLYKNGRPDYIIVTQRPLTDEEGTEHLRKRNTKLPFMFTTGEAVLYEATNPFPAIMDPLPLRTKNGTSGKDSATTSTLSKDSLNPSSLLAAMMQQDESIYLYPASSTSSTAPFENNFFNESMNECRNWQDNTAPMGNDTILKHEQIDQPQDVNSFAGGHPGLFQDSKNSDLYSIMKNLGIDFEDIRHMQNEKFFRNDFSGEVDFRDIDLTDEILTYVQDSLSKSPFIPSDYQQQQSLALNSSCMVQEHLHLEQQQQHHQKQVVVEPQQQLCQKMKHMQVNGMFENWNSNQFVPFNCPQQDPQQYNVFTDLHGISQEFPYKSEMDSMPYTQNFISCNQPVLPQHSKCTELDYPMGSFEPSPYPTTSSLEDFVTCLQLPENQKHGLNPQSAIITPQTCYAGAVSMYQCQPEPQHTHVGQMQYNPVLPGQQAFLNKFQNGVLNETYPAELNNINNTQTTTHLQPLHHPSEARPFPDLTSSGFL
# Chain of Retinoic acid receptor alpha (Homo sapiens) (P10276 whole entry, looked up): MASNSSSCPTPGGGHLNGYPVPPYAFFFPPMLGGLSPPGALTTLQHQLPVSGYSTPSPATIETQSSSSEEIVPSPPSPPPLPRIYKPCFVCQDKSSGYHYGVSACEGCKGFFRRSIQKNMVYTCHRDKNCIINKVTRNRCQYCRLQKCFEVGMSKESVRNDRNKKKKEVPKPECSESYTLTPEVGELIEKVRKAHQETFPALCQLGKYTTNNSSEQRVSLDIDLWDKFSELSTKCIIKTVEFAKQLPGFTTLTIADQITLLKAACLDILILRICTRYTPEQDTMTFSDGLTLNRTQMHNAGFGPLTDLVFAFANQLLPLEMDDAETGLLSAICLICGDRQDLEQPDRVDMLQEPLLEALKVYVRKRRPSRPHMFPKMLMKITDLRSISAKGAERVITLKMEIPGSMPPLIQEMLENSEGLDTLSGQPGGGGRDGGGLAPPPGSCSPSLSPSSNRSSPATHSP
# Chain of CCAAT/enhancer-binding protein beta (Homo sapiens) (P17676 whole entry, looked up, the tested form may be a part): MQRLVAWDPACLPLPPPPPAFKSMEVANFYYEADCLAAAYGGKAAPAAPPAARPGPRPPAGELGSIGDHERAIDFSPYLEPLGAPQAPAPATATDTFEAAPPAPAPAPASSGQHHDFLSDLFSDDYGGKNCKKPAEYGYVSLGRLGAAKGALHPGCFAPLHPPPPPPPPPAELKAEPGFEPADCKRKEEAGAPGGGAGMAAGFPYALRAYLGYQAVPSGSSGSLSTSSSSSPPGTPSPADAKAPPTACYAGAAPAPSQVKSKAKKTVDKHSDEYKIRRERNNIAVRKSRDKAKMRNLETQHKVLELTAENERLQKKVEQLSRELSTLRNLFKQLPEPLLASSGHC
# Chain of Hepatocyte nuclear factor 3-beta (Homo sapiens) (Q9Y261 whole entry, looked up): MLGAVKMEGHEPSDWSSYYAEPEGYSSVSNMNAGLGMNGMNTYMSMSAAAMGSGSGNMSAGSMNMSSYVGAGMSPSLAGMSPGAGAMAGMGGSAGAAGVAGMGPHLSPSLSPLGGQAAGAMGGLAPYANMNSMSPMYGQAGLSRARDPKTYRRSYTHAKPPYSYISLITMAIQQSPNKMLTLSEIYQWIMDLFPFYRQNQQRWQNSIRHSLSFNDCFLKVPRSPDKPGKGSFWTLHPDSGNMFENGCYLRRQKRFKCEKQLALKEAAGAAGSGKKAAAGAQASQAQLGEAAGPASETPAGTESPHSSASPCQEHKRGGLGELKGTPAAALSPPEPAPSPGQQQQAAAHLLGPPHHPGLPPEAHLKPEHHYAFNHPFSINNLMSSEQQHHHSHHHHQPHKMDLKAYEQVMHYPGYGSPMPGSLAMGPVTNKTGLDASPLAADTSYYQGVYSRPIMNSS
structure (smiles),measurement,setting,value
CCCCOC(=O)CCCCCCCCC(=O)OCCCC,outcome,[1],inactive
same,outcome,[2],inactive
same,outcome,[3],inactive
same,AC50,[4],144 µM (active)
same,outcome,[5],inactive
same,outcome,[6],inactive
same,outcome,[7],inactive
same,outcome,[8],inactive
same,outcome,[9],inactive
same,outcome,[10],inactive
same,AC50,[11],142 µM (active)
same,outcome,[12],inactive
same,outcome,[13],inactive
same,outcome,[14],inactive
same,outcome,[15],inactive
same,outcome,[16],inactive
same,outcome,[17],inactive
same,outcome,[18],inactive
CCOC(=O)C(C)(C)Oc1ccc(Cl)cc1,outcome,[1],inactive
same,outcome,[3],inactive
same,outcome,[4],inactive
same,outcome,[5],inactive
same,outcome,[6],inactive
same,outcome,[7],inactive
same,outcome,[8],inactive
same,outcome,[10],inactive
same,outcome,[11],inactive
same,outcome,[12],inactive
same,outcome,[13],inactive
same,outcome,[14],inactive
same,outcome,[15],inactive
same,outcome,[16],inactive
same,outcome,[17],inactive
same,outcome,[18],inactive
CC(=O)C(C)=CC1C(C)=CCCC1(C)C (stereo unspecified),outcome,[1],inactive
same,outcome,[3],inactive
same,outcome,[4],inactive
same,outcome,[5],inactive
same,outcome,[6],inactive
same,outcome,[7],inactive
same,outcome,[8],inactive
same,outcome,[9],inactive
same,outcome,[10],inactive
same,outcome,[11],inactive
same,outcome,[12],inactive
same,outcome,[13],inactive
same,outcome,[14],inactive
same,AC50,[15],33.4 µM (active)
same,outcome,[16],inactive
same,outcome,[17],inactive
same,outcome,[18],inactive
O=C(O)Cc1ccccc1Nc1c(Cl)cccc1Cl,outcome,[1],inactive
same,outcome,[3],inactive
same,AC50,[4],68.7 µM (active)
same,AC50,[5],67.3 µM (active)
same,outcome,[6],inactive
same,outcome,[7],inactive
same,outcome,[8],inactive
same,outcome,[10],inactive
same,AC50,[11],176 µM (active)
same,outcome,[12],inactive
same,outcome,[13],inactive
same,outcome,[14],inactive
same,outcome,[15],inactive
same,outcome,[16],inactive
same,outcome,[19],inactive
same,outcome,[17],inactive
same,outcome,[18],inactive
COc1cc(/C=C/C(=O)CC(=O)/C=C/c2ccc(O)c(OC)c2)ccc1O,outcome,[1],inactive
same,outcome,[2],inactive
same,AC50,[3],54.2 µM (active)
same,AC50,[4],58.3 µM (active)
same,AC50,[5],55.2 µM (active)
same,AC50,[6],54.7 µM (active)
same,AC50,[7],55.5 µM (active)
same,outcome,[8],inactive
same,AC50,[9],25.9 µM (active)
same,outcome,[10],inactive
same,AC50,[11],45.8 µM (active)
same,outcome,[12],inactive
same,AC50,[13],42.5 µM (active)
same,outcome,[14],inactive
same,outcome,[15],inactive
same,outcome,[16],inactive
same,AC50,[17],33.4 µM (active)
same,outcome,[18],inactive
